Measurements published in PubChem BioAssay (NCATS).
“And” between values parts separate entries of the source, which are not always exact repeats. Equal entries are not always repeated. Results filed as inconclusive are left out. The source made the active and inactive calls. Unless noted, the call rests on the fitted dose curve; in most records, active means well fitted curve in the direction sought with a large enough effect; inconclusive means small, poorly fitted or top-dose-only effect, or another doubt; inactive means no such curve, though single readings can be large; an effect the other way counts as inactive or inconclusive.

Columns and labels:
[1] = target: Cytochrome P450 3A4 (Homo sapiens) (UniProt P08684); assay: qHTS Assay for Inhibitors and Substrates of Cytochrome P450 3A4 (AID 884); further: nearly all actives have a fitted effect of over 50% in size; further: potency means the concentration at half of the fitted maximal effect
Sequence of Cytochrome P450 3A4 (Homo sapiens) (P08684 whole entry, looked up): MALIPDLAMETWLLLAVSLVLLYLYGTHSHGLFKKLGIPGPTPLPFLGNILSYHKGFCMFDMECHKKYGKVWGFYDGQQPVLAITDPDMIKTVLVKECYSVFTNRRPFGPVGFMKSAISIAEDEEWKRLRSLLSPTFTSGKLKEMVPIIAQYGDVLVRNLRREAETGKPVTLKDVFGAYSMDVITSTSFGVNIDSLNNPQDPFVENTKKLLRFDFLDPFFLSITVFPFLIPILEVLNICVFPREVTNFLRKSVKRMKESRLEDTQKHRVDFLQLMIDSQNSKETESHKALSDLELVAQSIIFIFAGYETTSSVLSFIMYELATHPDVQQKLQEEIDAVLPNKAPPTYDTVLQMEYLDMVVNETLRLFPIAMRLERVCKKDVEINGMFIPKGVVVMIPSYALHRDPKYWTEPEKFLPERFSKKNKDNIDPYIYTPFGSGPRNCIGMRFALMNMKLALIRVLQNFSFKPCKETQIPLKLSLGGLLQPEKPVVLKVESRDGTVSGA
Outline: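 Luminescent readout of luciferin produced by CYP3A4 (20 nM) dealkylation of Luciferin-PPXE, 25 uM (its KM). NADPH-driven reaction ran 60 min at RT after 10 min compound preincubation; data scaled to 57 uM ketoconazole as 100% inhibition.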

[2] = Primary qHTS for small molecule stabilizers of the endoplasmic reticulum resident proteome: Secreted ER Calcium Modulated Protein (SERCaMP) assay (AID 1508630); further: on the % scale 0 is the no-effect control and ±100 the full control effect
Outline: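 The SH-SY5Y reporter protocol was run at 3 concentrations up to 38.3 uM (primary) or 11 concentrations (follow-up): 16 h compound, 100 nM thapsigargin for 4 h, then extracellular luciferase luminescence.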

[3] = target: Cytochrome P450 3A4 (Homo sapiens) (UniProt P08684); assay: qHTS Assay for Activators of Cytochrome P450 3A4 (AID 885); further: nearly all actives have a fitted effect of over 65% in size
Outline: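 Human CYP3A4 dealkylates Luciferin-PPXE to luciferin, which luciferase detection converts to light. Substrate was at its KM (25uM), buffer 200mM KPO4, reaction 60 min at RT.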

[4] = NFAT Signaling Pathway (AID 444; active means well fitted curve in either direction with a large enough effect, not every such curve was filed as active;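 further: carbachol stimulus at about its EC50 of 1 µM final; on the % scale 0 is the no-effect control and ±100 the full control effect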); conditions: Jurkat NFAT-bla M1, carbachol, beta-lactamase ratio, 5 h; at 7.69 µM (top of the series) unless noted
Outline: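 Jurkat cells carrying an NFAT-driven β-lactamase reporter and co-transfected muscarinic M1 receptor were treated with compound plus carbachol (1 uM final, an EC50 level) for 5 h at 37 °C. CCF4 loading followed for 1 h at RT; 460/530 nm ratio gave %activity.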

[5] = Stat Signaling Pathway (AID 446; active means well fitted curve in either direction with a large enough effect, not every such curve was filed as active;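 further: ME-180 cervical cancer cells given 40 pM IL-6 alongside compound; SIE-controlled beta-lactamase reporter measured as 460/530 nm FRET emission ratio; on the % scale 0 is the no-effect control and ±100 the full control effect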); conditions: ME-180 SIE beta-lactamase reporter, IL-6 stimulated, 5 h; at 7.69 µM (top of the series) unless noted
Outline: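 Normalization used AC90 stimulation (300 pM IL-6) and AC90 inhibition (125 nM pan-JAK inhibitor at 40 pM IL-6). The underlying signal is SIE-driven beta-lactamase in ME-180 cells after 5 h IL-6 exposure with compound.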

[6] = target: Glucocorticoid receptor (Homo sapiens) (UniProt P04150); assay: GR-GFP Redistribution (AID 450;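 active means compounds whose dose series gives a full or clear partial fitted curve of increased nuclear translocation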; further: potency means the concentration at half of the fitted maximal effect); conditions: U2OS GR-GFP nuclear translocation, laser cytometry, 2 h
Sequence of Glucocorticoid receptor (Homo sapiens) (P04150 whole entry, looked up, the tested form may be a part): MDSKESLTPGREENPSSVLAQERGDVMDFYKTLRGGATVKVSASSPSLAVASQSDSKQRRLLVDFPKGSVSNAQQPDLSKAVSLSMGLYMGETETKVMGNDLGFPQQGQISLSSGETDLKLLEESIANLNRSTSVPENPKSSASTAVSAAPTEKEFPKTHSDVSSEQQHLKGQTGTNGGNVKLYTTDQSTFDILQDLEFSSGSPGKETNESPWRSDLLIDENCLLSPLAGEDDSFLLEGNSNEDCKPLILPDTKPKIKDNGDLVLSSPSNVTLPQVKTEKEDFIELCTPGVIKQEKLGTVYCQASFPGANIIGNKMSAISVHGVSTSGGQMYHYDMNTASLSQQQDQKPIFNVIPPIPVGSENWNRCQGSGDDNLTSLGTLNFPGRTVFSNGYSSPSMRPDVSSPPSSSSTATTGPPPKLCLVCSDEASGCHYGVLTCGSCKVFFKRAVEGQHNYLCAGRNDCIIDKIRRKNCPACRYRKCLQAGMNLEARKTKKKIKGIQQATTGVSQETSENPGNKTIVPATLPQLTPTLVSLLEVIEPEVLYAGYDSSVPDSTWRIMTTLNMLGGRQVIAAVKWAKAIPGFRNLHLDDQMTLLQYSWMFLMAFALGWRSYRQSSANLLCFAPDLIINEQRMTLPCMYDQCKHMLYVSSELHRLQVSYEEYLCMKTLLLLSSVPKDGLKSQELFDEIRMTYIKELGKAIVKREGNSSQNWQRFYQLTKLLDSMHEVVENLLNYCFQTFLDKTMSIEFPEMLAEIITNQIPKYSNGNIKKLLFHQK

[7] = target: Glucocorticoid receptor (Homo sapiens) (UniProt P04150); assay: GR-EFC Redistribution (AID 451; calls by dose curve; further: potency means the concentration at half of the fitted maximal effect); conditions: CHO-K1 GR-EFC translocation, beta-gal luminescence, 2 h
Outline: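 CHO-K1 cells stably expressing nuclear-localized β-gal enzyme acceptor and GR fused C-terminally to the enzyme donor fragment; ligand-driven nuclear translocation restores β-gal by complementation. Compounds titrated up to 46 uM final, 2 h at 37 °C; luminescence read.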

[8] = target: Mitogen-activated protein kinase 10 (Mus musculus) (UniProt Q61831); assay: JNK3 AlphaScreen Assay (AID 530; active means well fitted curve in either direction with a large enough effect, not every such curve was filed as active;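 further: kinase came from lysate of stimulated human HepG2 cells; signal reports phosphorylation of biotinylated GST-cJun 1-79 at Ser73 with 10 µM ATP; on the % scale 0 is the no-effect control and ±100 the full control effect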)
Outline: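 Biotinylated GST-cJun(1-79) served as substrate for JNK3 in HepG2 lysates stimulated with IL-1beta and TNF-alpha. ATP was 10 uM final, pH 7.6. Ser73 phosphorylation was quantified by AlphaScreen (680 nm excitation).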

[9] = target: 3',5'-cyclic-AMP phosphodiesterase 4B (Homo sapiens) (UniProt Q07343); assay: qHTS Assay for Inhibitors of PDE-IV (AID 607; active means well fitted activation curve with a large enough effect in the main read-out, with a control signal flat, not every such curve was filed as active; further: % of control where 0% means no effect)
Sequence of 3',5'-cyclic-AMP phosphodiesterase 4B (Homo sapiens) (Q07343 whole entry, looked up): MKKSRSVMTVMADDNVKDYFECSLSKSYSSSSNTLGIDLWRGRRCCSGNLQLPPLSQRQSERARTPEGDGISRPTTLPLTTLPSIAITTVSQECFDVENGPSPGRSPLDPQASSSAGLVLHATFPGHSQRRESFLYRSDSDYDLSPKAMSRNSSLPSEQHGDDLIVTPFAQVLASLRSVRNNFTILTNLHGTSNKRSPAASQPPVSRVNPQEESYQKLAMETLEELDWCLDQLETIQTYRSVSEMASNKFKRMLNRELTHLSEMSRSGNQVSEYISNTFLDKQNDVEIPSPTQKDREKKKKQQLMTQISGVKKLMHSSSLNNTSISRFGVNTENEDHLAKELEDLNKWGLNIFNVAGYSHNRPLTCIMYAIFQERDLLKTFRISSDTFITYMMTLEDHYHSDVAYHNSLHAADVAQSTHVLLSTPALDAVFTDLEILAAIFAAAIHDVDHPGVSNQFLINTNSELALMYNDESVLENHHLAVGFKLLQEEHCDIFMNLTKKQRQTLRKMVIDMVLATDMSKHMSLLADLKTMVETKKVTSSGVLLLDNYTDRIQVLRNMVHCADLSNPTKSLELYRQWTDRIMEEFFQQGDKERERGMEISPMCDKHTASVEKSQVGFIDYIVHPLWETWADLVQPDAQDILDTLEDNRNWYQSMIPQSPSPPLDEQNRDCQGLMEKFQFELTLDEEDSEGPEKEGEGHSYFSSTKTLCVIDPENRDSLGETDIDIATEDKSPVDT
Outline: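 HEK293 ACTOne cells with CNG channel (1000/well), endogenous PDE4; membrane potential dye, compounds up to 22.9 uM final. Fluorescence Ex 535/Em 590; RO 20-1724 (100 uM final) as reference.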

[10] = Confirmation and Secondary Assay for Modulators of Hemoglobin Beta Chain Splicing at IVS2 654 locus (AID 910);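 further: per-well total GFP intensity by laser scanning cytometry after 2-day treatment; % of control where 0% means no effect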
Outline: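 HeLa cells stably carrying EGFP interrupted by mutant beta-globin IVS2-654 intron (CMV-driven) were treated with compound for 2 days at 37C; corrected splicing was scored as total peak GFP intensity per well (488 nm excitation, 500-520 nm emission).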

[11] = Confirmation and Secondary Assay for Modulators of Hemoglobin Beta Chain Splicing at IVS2 705 locus (AID 930);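 further: HeLa cells stably expressing the EGFP-705 splicing reporter; GFP fluorescence per well restored by corrected splicing of the IVS2-705 intron in EGFP; % of control where 0% means no effect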
Outline: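 Fluorescence gain (488 nm laser, 500-520 nm PMT) reflects restored correct splicing of a mutant IVS2-705 intron inside EGFP in stably transfected HeLa cells after 2-day compound treatment.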

[12] = qHTS Assay for Lipid Storage Modulators (AID 1519; calls by dose curve); conditions: Drosophila S3 cells, BODIPY lipid droplet/cell ratio, laser cytometry, cells loaded with oleic acid
Outline: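 Cells seeded at 5,000 per well were treated with compounds over a concentration series and loaded with oleic acid (400 uM, as added). Lipid droplet fluorescence (488 nm excitation, 500-530 nm channel) was read by laser-scanning cytometry and normalized to 20 uM Triacsin C.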

[13] = target: Ubiquitin carboxyl-terminal hydrolase 1 (Homo sapiens) (UniProt O94782); assay: Inhibitors of USP1/UAF1: Pilot qHTS (AID 504865); further: nearly all actives have a fitted effect of over 35% in size; further: potency means the concentration at half of the fitted maximal effect
Sequence of Ubiquitin carboxyl-terminal hydrolase 1 (Homo sapiens) (O94782 whole entry, looked up): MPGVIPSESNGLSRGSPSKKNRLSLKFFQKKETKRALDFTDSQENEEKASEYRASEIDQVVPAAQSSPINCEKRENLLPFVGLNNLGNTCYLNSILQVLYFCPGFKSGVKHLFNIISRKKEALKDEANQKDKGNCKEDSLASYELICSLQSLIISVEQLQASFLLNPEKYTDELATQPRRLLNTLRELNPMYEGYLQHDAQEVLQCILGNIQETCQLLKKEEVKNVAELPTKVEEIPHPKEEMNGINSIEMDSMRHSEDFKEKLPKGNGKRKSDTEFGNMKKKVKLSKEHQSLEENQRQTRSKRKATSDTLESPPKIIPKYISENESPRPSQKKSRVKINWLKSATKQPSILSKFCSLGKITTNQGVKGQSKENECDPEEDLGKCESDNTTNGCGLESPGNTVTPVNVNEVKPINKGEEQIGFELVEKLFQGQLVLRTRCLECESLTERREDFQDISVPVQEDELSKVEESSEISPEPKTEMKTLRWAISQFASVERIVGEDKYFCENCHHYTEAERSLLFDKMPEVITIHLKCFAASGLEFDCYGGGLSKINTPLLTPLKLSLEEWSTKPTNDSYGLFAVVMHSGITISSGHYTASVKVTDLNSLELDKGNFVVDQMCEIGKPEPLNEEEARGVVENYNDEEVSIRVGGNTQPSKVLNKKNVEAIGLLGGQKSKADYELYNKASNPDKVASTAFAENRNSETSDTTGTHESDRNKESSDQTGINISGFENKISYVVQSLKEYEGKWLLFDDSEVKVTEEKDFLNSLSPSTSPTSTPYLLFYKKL
Outline: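 USP1/UAF1 complex (1nM) preincubated with compound 15 min at room temperature, then Ub-Rho substrate (150nM final) added. Fluorescence read kinetically at 480/540 nm, 6 reads every 60 seconds. Buffer: 50mM HEPES pH 7.8, 0.5mM EDTA, 0.1 mg/ml BSA, 1mM TCEP, 0.01% Tween-20.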

[14] = target: Cytochrome P450 1A2 (Homo sapiens) (UniProt P05177); assay: p450-cyp1a2 (AID 410; calls by dose curve; further: potency means the concentration at half of the fitted maximal effect;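 on activity change, negative = inhibition: -100% = full effect of reference inhibitor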)
Sequence of Cytochrome P450 1A2 (Homo sapiens) (P05177 whole entry, looked up): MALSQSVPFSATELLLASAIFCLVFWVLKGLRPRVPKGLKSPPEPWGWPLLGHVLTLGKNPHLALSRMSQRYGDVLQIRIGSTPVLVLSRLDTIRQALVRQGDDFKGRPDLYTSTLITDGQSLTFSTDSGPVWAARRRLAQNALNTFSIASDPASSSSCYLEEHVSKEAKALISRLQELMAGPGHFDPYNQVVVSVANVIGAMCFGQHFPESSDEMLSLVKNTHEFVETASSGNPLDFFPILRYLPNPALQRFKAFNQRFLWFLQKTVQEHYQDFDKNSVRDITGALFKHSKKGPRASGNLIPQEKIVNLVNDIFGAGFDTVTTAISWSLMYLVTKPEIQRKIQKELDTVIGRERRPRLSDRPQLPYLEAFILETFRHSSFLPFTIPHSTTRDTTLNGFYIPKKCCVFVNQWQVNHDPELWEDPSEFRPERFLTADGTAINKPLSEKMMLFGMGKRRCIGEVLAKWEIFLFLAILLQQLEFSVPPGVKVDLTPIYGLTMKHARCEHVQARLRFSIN
Outline: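 Read-out is luminescence from luciferin produced by CYP1A2 demethylation of Luciferin-ME (100uM, at Km). Detection reagent stopped the 60 min NADPH-dependent reaction; signals were normalized to 57 uM furafylline.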

[15] = target: Cytochrome P450 2C19 (Homo sapiens) (UniProt P33261); assay: qHTS Assay for Inhibitors and Substrates of Cytochrome P450 2C19 (AID 899); further: potency means the concentration at half of the fitted maximal effect; nearly all actives have a fitted effect of over 60% in size
Outline: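 Human CYP2C19 (5nM) with Luciferin-H EGE at 10uM (its KM) in 50mM KPO4 was preincubated with compound for 10 min at 37C. NADPH regeneration started a 60 min 37C reaction. Luciferin was read by luminescence, normalized to 57uM ketoconazole.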

[16] = target: Lysosomal acid glucosylceramidase (Homo sapiens) (UniProt P04062); assay: Glucocerebrosidase-p2 (AID 348; in the data active means potency below about 10 µM; further: potency means the concentration at half of the fitted maximal effect); conditions: purified GBA, blue fluorogenic substrate, 40 min
Outline: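 Normal human glucocerebrosidase (0.2 nM) with blue fluorogenic substrate (80 uM final) in citrate/phosphate pH 5.9 with 10mM sodium taurocholate, 0.01% tween-20; 40 min RT, NaOH/glycine stop; fluorescence Ex 365/Em 440; AC50 from a titration from 0.6 nM upwards.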

[17] = AP1 Signaling Pathway (AID 357; active means well fitted curve in either direction with a large enough effect, not every such curve was filed as active); conditions: ME-180 (cervical carcinoma) AP-1-bla reporter, EGF-induced, beta-lactamase ratio, 5 h; at 7.69 µM (top of the series) unless noted
Outline: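 A ratiometric CCF4 readout (405 nm excitation; 460 and 530 nm emission) quantified AP-1-driven beta-lactamase in ME-180 cells after 5 h with compound and EC50 EGF; AC50 values were derived for activators and inhibitors.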

[18] = target: Rap guanine nucleotide exchange factor 3 (Homo sapiens) (UniProt O95398); assay: Confirmatory qHTS for antagonist of cAMP-regulated guanine nucleotide exchange factor 3 (EPAC1) (AID 1645880);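 further: plate controls were DMSO only for no effect and full effect of the ATA control for full effect; nearly all actives have a fitted effect of over 55% in size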
Outline: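 Released BODIPY-GDP fluoresces less than Rap1-bound BODIPY-GDP; the signal is followed at 480/540 nm at 5-min intervals over 30 min, after 5 min at room temperature. Reactions contain 100 nM EPAC1, 250 nM RAP1B-BODIPY-GDP and 50 uM GDP; results are normalized to ATA and DMSO.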

[19] = target: Rap guanine nucleotide exchange factor 3 (Homo sapiens) (UniProt O95398); assay: Confirmatory qHTS for agonist of cAMP-regulated guanine nucleotide exchange factor 3 (EPAC1) (AID 1645881);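 further: EPAC1 catalysed release of BODIPY-GDP from Rap1B seen as fluorescence loss; 100% = effect of cAMP agonist control; nearly all actives have a fitted effect of over 75% in size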
[20] = target: Rap guanine nucleotide exchange factor 4 (Homo sapiens) (UniProt Q8WZA2); assay: Confirmatory qHTS for agonist of cAMP-regulated guanine nucleotide exchange factor 4 (EPAC2) (AID 1645884);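 further: nucleotide exchange releases bodipy-GDP from Rap1 and this lowers its fluorescence; on the % scale 0 is the no-effect control and ±100 the full control effect; nearly all actives have a fitted effect of over 65% in size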
Sequence of Rap guanine nucleotide exchange factor 4 (Homo sapiens) (Q8WZA2 whole entry, looked up): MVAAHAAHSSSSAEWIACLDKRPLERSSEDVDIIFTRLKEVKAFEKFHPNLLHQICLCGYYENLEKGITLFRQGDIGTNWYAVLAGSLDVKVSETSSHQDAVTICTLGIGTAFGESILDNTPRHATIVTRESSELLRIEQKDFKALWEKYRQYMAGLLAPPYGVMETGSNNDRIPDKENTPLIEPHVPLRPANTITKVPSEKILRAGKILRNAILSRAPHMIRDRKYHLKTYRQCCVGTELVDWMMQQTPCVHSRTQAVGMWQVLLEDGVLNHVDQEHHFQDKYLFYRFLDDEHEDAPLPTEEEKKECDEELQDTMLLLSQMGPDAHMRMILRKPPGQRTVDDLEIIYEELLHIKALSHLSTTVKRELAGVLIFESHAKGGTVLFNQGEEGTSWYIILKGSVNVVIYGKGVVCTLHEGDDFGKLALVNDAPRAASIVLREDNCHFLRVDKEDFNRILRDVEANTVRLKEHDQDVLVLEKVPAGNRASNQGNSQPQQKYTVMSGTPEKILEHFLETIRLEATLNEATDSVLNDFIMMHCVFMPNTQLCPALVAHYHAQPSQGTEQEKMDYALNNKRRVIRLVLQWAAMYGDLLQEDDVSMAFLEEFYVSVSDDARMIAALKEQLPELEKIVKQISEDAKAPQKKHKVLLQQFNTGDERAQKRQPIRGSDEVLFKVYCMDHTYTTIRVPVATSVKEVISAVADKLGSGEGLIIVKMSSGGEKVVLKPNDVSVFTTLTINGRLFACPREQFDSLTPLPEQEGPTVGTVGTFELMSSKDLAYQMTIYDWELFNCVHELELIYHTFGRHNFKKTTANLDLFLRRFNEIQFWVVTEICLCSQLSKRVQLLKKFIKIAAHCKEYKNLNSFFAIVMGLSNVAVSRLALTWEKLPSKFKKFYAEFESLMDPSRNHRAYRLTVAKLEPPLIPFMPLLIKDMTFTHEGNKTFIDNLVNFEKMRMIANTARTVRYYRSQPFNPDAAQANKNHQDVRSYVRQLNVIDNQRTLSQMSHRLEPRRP

[21] = target: Rap guanine nucleotide exchange factor 4 (Homo sapiens) (UniProt Q8WZA2); assay: Confirmatory qHTS for antagonist of cAMP-regulated guanine nucleotide exchange factor 4 (EPAC2) (AID 1645885); further: on the % scale 0 is the no-effect control and ±100 the full control effect; nearly all actives have a fitted effect of over 25% in size
[22] = target: Cytochrome P450 2D6 (Homo sapiens) (UniProt P10635); assay: qHTS Assay for Inhibitors and Substrates of Cytochrome P450 2D6 (AID 891); further: potency means the concentration at half of the fitted maximal effect; nearly all actives have a fitted effect of over 60% in size
Sequence of Cytochrome P450 2D6 (Homo sapiens) (P10635 whole entry, looked up): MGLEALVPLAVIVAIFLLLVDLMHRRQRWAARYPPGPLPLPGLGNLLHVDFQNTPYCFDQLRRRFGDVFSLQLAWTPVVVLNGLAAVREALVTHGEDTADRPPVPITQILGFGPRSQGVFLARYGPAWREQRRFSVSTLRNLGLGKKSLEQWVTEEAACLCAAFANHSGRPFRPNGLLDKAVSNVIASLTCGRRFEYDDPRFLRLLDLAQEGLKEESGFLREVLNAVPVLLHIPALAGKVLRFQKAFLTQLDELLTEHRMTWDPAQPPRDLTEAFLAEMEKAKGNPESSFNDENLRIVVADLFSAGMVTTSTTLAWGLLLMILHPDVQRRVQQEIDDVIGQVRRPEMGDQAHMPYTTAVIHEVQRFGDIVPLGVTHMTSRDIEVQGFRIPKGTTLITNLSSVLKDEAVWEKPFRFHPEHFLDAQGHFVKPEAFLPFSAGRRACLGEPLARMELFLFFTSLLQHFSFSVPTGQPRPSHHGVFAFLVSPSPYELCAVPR
Outline: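 Luminescent read-out of luciferin formed by 5 nM human CYP2D6 demethylating 30 uM Luciferin-ME EGE (Km level) over 60 min at room temperature after NADPH regeneration addition. Data normalized to full inhibition by 1.43 uM quinidine.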

[23] = target: Cytochrome P450 2D6 (Homo sapiens) (UniProt P10635); assay: Cytochrome P450 family 2 subfamily D member 6 (CYP2D6) small molecule antagonists: luciferase biochemical (cell-free) qHTS assay (AID 1645840; active means well fitted curve in the direction sought with a large enough effect in the repeat runs; an effect the other way counts as inactive or inconclusive; further: on the % scale 0 is the no-effect control and ±100 the full control effect; nearly all actives have a fitted effect of over 55% in size)
Outline: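 P450-Glo CYP2D6 system: proluciferin substrate converted by enzyme to luciferin, read by luminescence proportional to activity. Enzyme-substrate mix with compound 10 min at room temperature, then NADPH regeneration 1 h before detection reagent.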

[24] = measured here: cell count channel max response
[25] = measured here: lipid channel max response

C/C(=C\COc1cc(=O)[nH]c2ccccc12)CCC(O)C(C)(C)O (stereo unspecified)
inactive: Potency [1] | outcome [2]

CC(C)(C)c1cc(C(=O)/C=C/c2ccc(C(=O)O)cc2)cc(C(C)(C)C)c1
inactive: Potency [3] | outcome [2]
active: Potency [1] 20 µM

Cc1[nH]ccc2c1[nH]c1cc(=O)ccc12
inactive: activity change, negative = inhibition [4] -37.6% [at 17.2 µM] | activity, negative = inhibition [5] 4.88% [at 17.2 µM] | Potency [6] > 20.6 µM and > 46 µM | Potency [7] > 20.6 µM and > 46 µM | Potency [8] | Potency [9] | Potency [10] | outcome [11] | activity change, negative = inhibition ([12]; at 25.7 µM (top of the series)) -0.514% | activity change, negative = inhibition ([12]; at 57.5 µM (top of the series)) 6.27% | Potency [13]
9.17% and 10.7%: max response [12, 25]
11.1% and 0.549%: max response [12, 24]

COc1ccc2[nH]cc(CCNc3nc(-c4ccc(C(=O)N(C)C)cc4)nc4ccccc34)c2c1
active: Potency [14] 15.8 µM | Potency [1] 2.51 µM | Potency [15] 3.16 µM
inactive: Potency [6] > 46 µM | Potency [7] > 46 µM | Potency [8] | Potency [9] | Potency [3] | Potency [10] | outcome [11] | Potency [13] | outcome [2]

O=C(c1cccc(F)c1)N1CCC[C@@]2(CCN(C(c3ccccc3)c3ccccc3)C2)C1
5.27%: max response [12, 24]
-12.6%: max response [12, 25]
inactive: Potency [16] > 11.4 µM | activity change, negative = inhibition [17] 28.8% | Potency [14] | activity change, negative = inhibition [4] 0.838% | activity, negative = inhibition [5] 12.6% | Potency [7] > 46 µM | Potency [8] | Potency [9] | Potency [3] | activity change, negative = inhibition ([12]; at 57.5 µM (top of the series)) -11.6% | Potency [18] | Potency [19] | Potency [20] | Potency [21]
active: Potency [1] 3.98 µM

Cc1cc(C)c(S(=O)(=O)Nc2ccccc2C(F)(F)F)c(C)c1
inactive: Potency [6] > 46 µM | Potency [7] > 46 µM | Potency [3] | outcome [2]
active: Potency [14] 31.6 µM | Potency [1] 2.51 µM | Potency [22] 6.31 µM

CCCCCC/C=C\CCCCCCCc1cccc(O)c1C(=O)O
inactive: Potency [1] | outcome [11] | activity change, negative = inhibition ([12]; at 57.5 µM (top of the series)) 8.36% | Potency [23]
active: Potency [13] 79.4 µM
17.7%: max response [12, 25]
7.08%: max response [12, 24]
